The panel holds about 83,000 compounds, 20% with a hit somewhere; the sample as a whole holds those more often.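 Step 1: grow cells in 96-well plates. Step 2: add test compound at a single concentration. Step 3: incubate 48 h. Step 4: record percent growth.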 Unmarked numbers belong to inactive results. Active and inactive are the calls of the source. Rule for the calls: active = growth percent below 10; inactive = the rest.
Experiments:
Experiment in all cases: NCI-60 one-dose screen, 48 h (100 = growth as untreated, 0 = no growth, -100 = all killed)
Conditions in all cases: 10 µM
SK-MEL-2 melanoma = tested on: SK-MEL-2 melanoma
EKVX NSCLC = tested on: EKVX NSCLC
SN12C renal = tested on: SN12C renal
UO-31 renal = tested on: UO-31 renal
TK-10 renal = tested on: TK-10 renal
ACHN renal = tested on: ACHN renal
CAKI-1 renal = tested on: CAKI-1 renal
A498 renal = tested on: A498 renal
CCRF-CEM leukemia = tested on: CCRF-CEM leukemia
MOLT-4 leukemia = tested on: MOLT-4 leukemia

Compound | growth (SK-MEL-2 melanoma) | growth (EKVX NSCLC) | growth (SN12C renal) | growth (UO-31 renal) | growth (TK-10 renal) | growth (ACHN renal) | growth (CAKI-1 renal) | growth (A498 renal) | growth (CCRF-CEM leukemia) | growth (MOLT-4 leukemia)
COc1ccc(/C=N/N=C(\C)c2ccc3c(c2)Nc2ccccc2S3)cc1O | 48.5% | 40.4% | 70.1% | 47% | 70.6% | 43.3% | 55.1% | 75.5% | 33.9% | 13.6%
O=C(c1ccc(Cl)cc1)C1[C@H](c2ccccc2Br)[C@@H](c2ccccc2)NC12C(=O)Nc1ccc(Cl)cc12 (stereo not given in full) | 13.8% | 16.5% | -58.6% (active) | 16.5% | 42.5% | 9.92% (active) | 8.98% (active) | 72.4% | 18.8% | 18%
CN1C(=O)N(C)C2SC(N/N=C/C=C/c3ccccc3)=NC21 (stereo not given) | 81.9% | 86.6% | 85.6% | 58.4% | 99.6% | 92.7% | 83.6% | 81.5% | 47.5% | 46.7%
Cc1ccn2c(C(=O)c3ccc(Br)cc3)cc(-c3cc(-c4ccc(N(C)C)cc4)c(C#N)c(N)n3)c2c1 | 81.1% | 68.2% | 76.5% | 63.3% | 98.9% | 71.5% | 67.2% | 91.9% | 94.3% | 94%
CC(=O)Nc1ccc(-c2cn(-c3cccc(C(=O)Nc4ccc(F)c(C(F)(F)F)c4)c3)nn2)cn1 | 88.9% | 79.9% | 13.4% | 123% | 109% | 56.4% | 74.1% | 114% | 53.9% | 36.9%
O=C(c1ccc(O)cc1)C1[C@H](c2ccc(Br)cc2)[C@@H](c2ccccc2)NC12C(=O)Nc1ccccc12 (stereo not given in full) | 55.7% | 28% | 23.5% | 18.9% | 35.9% | 6.89% (active) | 22.6% | 37% | 36.3% | 16.3%
O=C(NO)c1ccc(Cn2ccc3c(NCc4ccccc4)ncnc32)cc1 | -2.65% (active) | 21.4% | 13.9% | 4.26% (active) | -7.3% (active) | 0.241% (active) | 2.72% (active) | -20.1% (active) | 8.45% (active) | 3.81% (active)
CC(=O)Nc1ccc(-n2cnc3cc(-c4ccc(NS(C)(=O)=O)cc4)ccc32)cc1 | 73.2% | 61% | 46.3% | 32.1% | 83.7% | 52.3% | 17.5% | 86.5% | 36.1% | 24.5%
CCCCSc1nc(Nc2ccc(/C(C)=N/NC(N)=S)cc2)c(C#N)c(-c2ccc(OC)cc2)n1 | 104% | 79.4% | 7.27% (active) | -19.7% (active) | -0.624% (active) | 55.2% | 51.6% | 32.2% | 86.2% | 67.7%
O=C(CNc1nc(-c2ccccc2)cs1)Nc1ccccc1 | -68.8% (active) | -93.3% (active) | -47.3% (active) | 17.9% | -79.4% (active) | -27.4% (active) | 5.53% (active) | -4.95% (active) | 14.9% | -3.86% (active)
Cc1ccc(/C(CSc2nnc(-c3c[nH]c4ccccc34)n2-c2ccccc2)=N/O)cc1 | 62.7% | 28.3% | -36.7% (active) | 6.45% (active) | -65.1% (active) | -61.7% (active) | -27.4% (active) | 91.9% | -35% (active) | -27.8% (active)
O=C(Nc1nc2ccc([N+](=O)[O-])cc2s1)Nc1ccccc1I | -21.6% (active) | -8.48% (active) | 1.18% (active) | 0.855% (active) | 10.8% | -0.408% (active) | -19.5% (active) | -8.67% (active) | 3.88% (active) | 1.39% (active)
